# Experimental data reported in PubChem BioAssay (Tox21).
# “And” between values parts separate entries of the source, which are not always exact repeats. Equal entries are not always repeated. Inconclusive results are not listed. Entries that show only a call come without a potency. Some structures have more than one record in an assay (separate samples or runs), and their calls can disagree. The source made the active and inactive calls. Unless noted, calls follow the shape of the full dose curve.
# Legend:
# [1] = Nuclear factor erythroid 2-related factor 2/antioxidant responsive element (Nrf2/ARE) small molecule agonists: qHTS cell viability counter screen in human keratinocytes (AID 1919968; active = well fitted curve in the direction sought with a large enough effect in the repeat runs; an effect the other way counts as inactive or inconclusive; also: nearly all actives have a fitted effect of over 55% in size)
# Procedure, shortened: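 Seed 1,500 KeratinoSens cells per well, then incubate 5 h at 37 C/5% CO2. Add compounds in DMSO and incubate 23 h. Add CellTiter-Fluor, wait 1 h and read fluorescence.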
# [2] = Nuclear factor erythroid 2-related factor 2/antioxidant responsive element (Nrf2/ARE) small molecule agonists: luciferase reporter gene qHTS assay in human keratinocytes (AID 1919969); also: nearly all actives have a fitted effect of over 35% in size; also: potency is read from the fitted curve at half-maximal effect
# [3] = molecular target: Gonadotropin-releasing hormone receptor (Homo sapiens) (UniProt P30968); assay: Human gonadotropin-releasing hormone receptor (GnRHR) small molecule agonists, calcium flux assay in GnRHR-HEK293 cells (AID 1920063); also: nearly all actives have a fitted effect of over 35% in size
# Gonadotropin-releasing hormone receptor (Homo sapiens), sequence (P30968 whole entry, looked up): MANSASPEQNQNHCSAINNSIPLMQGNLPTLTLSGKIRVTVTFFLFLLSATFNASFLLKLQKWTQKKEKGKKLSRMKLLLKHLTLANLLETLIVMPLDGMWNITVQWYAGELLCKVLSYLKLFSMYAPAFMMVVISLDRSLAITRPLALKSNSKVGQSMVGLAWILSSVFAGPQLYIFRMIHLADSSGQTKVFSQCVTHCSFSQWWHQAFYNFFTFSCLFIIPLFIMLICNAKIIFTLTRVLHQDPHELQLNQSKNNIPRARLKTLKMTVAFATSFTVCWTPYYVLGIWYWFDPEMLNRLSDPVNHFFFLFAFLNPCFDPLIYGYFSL
# Procedure, shortened: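 Cells: HEK293 stably expressing human GnRHR. Steps: overnight (18 h) culture, 1 h calcium dye loading at 37 C, compound addition, kinetic fluorescence read at 480/540 nm. Each compound tested at 15 concentrations in triplicate.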
# [4] = molecular target: KiSS-1 receptor (Homo sapiens) (UniProt Q969F8); assay: Human kisspeptin (KISS1R) small molecule agonists, calcium flux assay in KISS1R-HEK293 cells (AID 1920064; active = well fitted curve in the direction sought with a large enough effect in the repeat runs; an effect the other way counts as inactive or inconclusive)
# KiSS-1 receptor (Homo sapiens), sequence (Q969F8 whole entry, looked up): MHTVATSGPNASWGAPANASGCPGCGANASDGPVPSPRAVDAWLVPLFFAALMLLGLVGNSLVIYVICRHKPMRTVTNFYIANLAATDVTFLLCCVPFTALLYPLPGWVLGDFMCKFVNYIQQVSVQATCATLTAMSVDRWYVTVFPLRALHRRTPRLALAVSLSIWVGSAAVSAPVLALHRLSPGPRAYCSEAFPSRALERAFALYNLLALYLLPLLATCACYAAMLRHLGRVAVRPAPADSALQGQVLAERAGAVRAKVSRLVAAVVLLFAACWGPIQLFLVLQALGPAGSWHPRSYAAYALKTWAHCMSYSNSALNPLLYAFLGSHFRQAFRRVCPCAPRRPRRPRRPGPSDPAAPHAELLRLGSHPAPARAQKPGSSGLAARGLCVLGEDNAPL
# Procedure, shortened: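 Cells plated and incubated 18 h; dye added, 1 h at 37 C; compounds in DMSO pinned in; signal read at 480/540 nm every second for 3 min. Each compound tested at 15 concentrations in triplicate.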
# [5] = G protein-coupled receptor (GPCR) small molecule agonists, calcium flux assay: HEK293 wild type cell line counter screen (AID 1920065)
# Procedure, shortened: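 Counter-screen of the Tox21 10K library for non-specific calcium release: dye-loaded cells received compounds in DMSO and were monitored by kinetic fluorescence (480/540 nm, 3 min). Fifteen concentrations, run in triplicate.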
# [6] = p53 small molecule agonists, cell-based qHTS assay with rat liver microsomes: qHTS cell viability counter screen (AID 1963580); also: nearly all actives have a fitted effect of over 45% in size
# Procedure, shortened: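 In HCT-116 cells carrying a p53 response element-bla reporter, compounds were metabolically activated in situ by rat liver microsomes with NADPH over 16 h. Cell ATP content then served as the cytotoxicity measure.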
# [7] = p53 small molecule agonists, cell-based qHTS assay: qHTS cell viability counter screen (AID 1963581); also: nearly all actives have a fitted effect of over 45% in size; also: potency is read from the fitted curve at half-maximal effect
# Procedure, shortened: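 Cells: HCT-116 with p53 response element-driven beta-lactamase. Treatment: 16 h, 37 C, compounds in DMSO. Read: CellTiter-Glo luminescence after 30 min RT.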
# [8] = cAMP Responsive Elements (CRE) small molecule agonists, cell-based qHTS assay (AID 1963590)
# Procedure, shortened: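 Agonist mode qHTS in CRE-bla HEK 293T cells: compounds dosed from DMSO for 3 h at 37 C/5% CO2, followed by LiveBLAzer B/G FRET substrate for 2 h at room temperature.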
# [9] = cAMP Responsive Elements (CRE) small molecule antagonists, cell-based qHTS assay (AID 1963591; active = well fitted inhibition curve with a large enough effect in the signal ratio in the repeat runs, not every such curve was filed as active; the % refers to the signal ratio)
# Procedure, shortened: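 Antagonist mode: test compounds are co-incubated with the adenylyl cyclase activator NKH477 (0.25 uM final) on CRE-bla HEK293T cells for 3 h at 37 °C, followed by LiveBLAzer substrate loading.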
# [10] = molecular target: Beta-2 adrenergic receptor (Homo sapiens) (UniProt P07550); assay: Adrenergic beta2 receptor (ADRB2) small molecule antagonists, cell-based qHTS assay (AID 1963592); also: series mostly up to about 92 µM; nearly all actives have a fitted effect of over 50% in size
# Beta-2 adrenergic receptor (Homo sapiens), sequence (P07550 whole entry, looked up): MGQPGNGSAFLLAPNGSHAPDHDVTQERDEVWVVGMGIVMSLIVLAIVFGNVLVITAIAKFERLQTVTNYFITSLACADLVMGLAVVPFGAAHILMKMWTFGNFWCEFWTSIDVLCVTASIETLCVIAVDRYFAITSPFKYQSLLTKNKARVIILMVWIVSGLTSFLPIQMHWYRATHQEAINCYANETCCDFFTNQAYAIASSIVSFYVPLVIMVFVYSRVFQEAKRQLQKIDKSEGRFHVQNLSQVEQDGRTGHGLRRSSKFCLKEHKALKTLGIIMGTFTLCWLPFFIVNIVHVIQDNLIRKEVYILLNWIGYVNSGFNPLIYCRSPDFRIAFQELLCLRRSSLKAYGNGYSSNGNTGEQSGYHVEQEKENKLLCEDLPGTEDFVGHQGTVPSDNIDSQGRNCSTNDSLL
# Procedure, shortened: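 Cells (CHO, stable ADRB2 overexpression) incubated 18-20hr at 37C; compounds added from DMSO; agonist mix (1nM isoproterenol, 100uM IBMX, 25uM Ro-20-1724) added; 0.5hr RT; d2-cAMP and anti-cAMP-cryptate added; 1hr RT; 665/615 nm read.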
# [11] = molecular target: Beta-2 adrenergic receptor (Homo sapiens) (UniProt P07550); assay: Adrenergic beta2 receptor (ADRB2) small molecule agonists, cell-based qHTS assay (AID 1963593);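 also: CHO cells stably overexpressing human ADRB2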
# Procedure, shortened: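 CHO cells stably over-expressing ADRB2 were plated overnight at 37C, then dosed with compounds plus a stimulation mix containing 100uM IBMX and 25uM Ro-20-1724 for 0.5hr at room temperature. cAMP was measured by HTRF competition, 1hr.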
# [12] = molecular target: D(2) dopamine receptor (Homo sapiens) (UniProt P14416); assay: Dopamine D2 receptor (DRD2) small molecule agonists, cell-based qHTS assay (AID 1963594); also: nearly all actives have a fitted effect of over 35% in size
# D(2) dopamine receptor (Homo sapiens), sequence (P14416 whole entry, looked up): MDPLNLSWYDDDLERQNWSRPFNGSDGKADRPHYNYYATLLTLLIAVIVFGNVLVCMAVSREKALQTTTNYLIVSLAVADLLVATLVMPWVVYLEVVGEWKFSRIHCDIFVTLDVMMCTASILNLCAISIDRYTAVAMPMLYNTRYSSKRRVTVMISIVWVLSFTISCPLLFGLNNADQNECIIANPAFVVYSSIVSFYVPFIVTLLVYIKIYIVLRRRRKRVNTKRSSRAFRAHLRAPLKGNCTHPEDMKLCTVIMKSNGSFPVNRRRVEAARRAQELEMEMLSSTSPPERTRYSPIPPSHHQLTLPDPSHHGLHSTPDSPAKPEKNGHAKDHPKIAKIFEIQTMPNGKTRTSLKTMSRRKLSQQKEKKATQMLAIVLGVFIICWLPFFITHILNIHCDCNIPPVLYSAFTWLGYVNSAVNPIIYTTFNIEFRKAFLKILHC
# Procedure, shortened: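 HEK293 cells stably expressing DRD2 were cultured 24 h at 37 C, then given Ro20-1724 (0.1 mM final) and compounds for 10 min at room temperature. NKH477 (200nM) was then added for 30 min. cAMP was read by HTRF.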
# [13] = molecular target: D(2) dopamine receptor (Homo sapiens) (UniProt P14416); assay: Dopamine D2 receptor (DRD2) small molecule antagonists, cell-based qHTS assay (AID 1963595; active = well fitted inhibition curve with a large enough effect in the signal ratio in the repeat runs, with a control signal flat; the % refers to the signal ratio)
# Procedure, shortened: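 Stable D2 receptor HEK293 line, 24 h after seeding. Compound preincubated 10 min, then quinpirole (12 nM) with forskolin analogue NKH477 (200 nM), 30 min, room temperature. Detection by time-resolved FRET of cAMP.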
# [14] = p53 small molecule agonists, cell-based qHTS assay with human liver microsomes: qHTS cell viability counter screen (AID 1963579); also: nearly all actives have a fitted effect of over 45% in size
# Procedure, shortened: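 Luminescent CellTiter-Glo read-out, 30 min at room temperature, gauged cytotoxicity in p53RE-bla cells exposed 16 h at 37 C to DMSO-dissolved compounds with metabolic activation by human liver microsomes and NADPH, each 0.5 mg/mL final.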
# [15] = molecular target: 5-hydroxytryptamine receptor 2A (Homo sapiens) (UniProt P28223); assay: 5-hydroxytryptamine receptor 2A (HTR2A) small molecule agonists, cell-based qHTS assay (AID 1963587); also: nearly all actives have a fitted effect of over 30% in size
# 5-hydroxytryptamine receptor 2A (Homo sapiens), sequence (P28223 whole entry, looked up): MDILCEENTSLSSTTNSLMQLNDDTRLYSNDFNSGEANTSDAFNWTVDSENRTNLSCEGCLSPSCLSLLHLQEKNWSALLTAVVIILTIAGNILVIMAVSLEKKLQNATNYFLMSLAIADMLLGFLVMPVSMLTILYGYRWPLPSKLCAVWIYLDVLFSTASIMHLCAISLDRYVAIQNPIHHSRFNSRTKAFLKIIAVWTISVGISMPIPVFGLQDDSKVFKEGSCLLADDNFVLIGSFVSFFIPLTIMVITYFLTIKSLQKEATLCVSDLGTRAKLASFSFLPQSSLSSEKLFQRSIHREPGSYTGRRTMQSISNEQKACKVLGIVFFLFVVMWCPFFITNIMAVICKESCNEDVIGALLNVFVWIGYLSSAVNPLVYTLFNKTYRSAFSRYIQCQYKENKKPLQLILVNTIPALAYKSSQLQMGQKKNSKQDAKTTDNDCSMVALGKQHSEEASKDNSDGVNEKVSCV
# Procedure, shortened: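 HTR2A-CHO cells, plated 18 h at 37 C/5% CO2, dye-loaded 1 h at 37 C; compounds in DMSO added by pin tool (agonist mode). Intracellular calcium flux read as kinetic fluorescence on FDSS over 2 min at 1 s intervals.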
# [16] = molecular target: Muscarinic acetylcholine receptor M1 (Homo sapiens) (UniProt P11229); assay: Cholinergic receptor muscarinic 1 (CHRM1) small molecule antagonists, cell-based qHTS assay (AID 1963588); also: nearly all actives have a fitted effect of over 40% in size
# Muscarinic acetylcholine receptor M1 (Homo sapiens), sequence (P11229 whole entry, looked up): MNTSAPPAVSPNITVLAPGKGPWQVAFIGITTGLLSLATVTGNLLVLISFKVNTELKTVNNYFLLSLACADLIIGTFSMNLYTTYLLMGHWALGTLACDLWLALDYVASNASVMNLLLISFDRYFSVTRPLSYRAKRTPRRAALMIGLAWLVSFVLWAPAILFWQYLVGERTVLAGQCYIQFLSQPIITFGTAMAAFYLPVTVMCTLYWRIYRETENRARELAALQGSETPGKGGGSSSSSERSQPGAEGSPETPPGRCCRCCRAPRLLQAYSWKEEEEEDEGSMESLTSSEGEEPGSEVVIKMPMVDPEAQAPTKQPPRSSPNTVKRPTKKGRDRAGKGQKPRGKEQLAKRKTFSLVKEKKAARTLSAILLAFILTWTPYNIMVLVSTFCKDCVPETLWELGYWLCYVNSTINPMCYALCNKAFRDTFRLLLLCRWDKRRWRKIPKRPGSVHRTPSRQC
# Procedure, shortened: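 CHRM1-CHO calcium-flux assay, antagonist mode. Cells were seeded 18 h, dye-loaded 1 h at 37 C and given compound for 5 min at RT, then acetylcholine was added at 50nM. FDSS fluorescence was read 3 min; 15 concentrations, three runs.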
# [17] = molecular target: Muscarinic acetylcholine receptor M1 (Homo sapiens) (UniProt P11229); assay: Cholinergic receptor muscarinic 1 (CHRM1) small molecule agonists, cell-based qHTS assay (AID 1963589); also: nearly all actives have a fitted effect of over 35% in size; also: potency is read from the fitted curve at half-maximal effect
# Procedure, shortened: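 Agonist-mode qHTS in CHO cells stably carrying human muscarinic M1. Intracellular calcium is tracked by fluorescence every second after compound transfer; each compound runs at 15 concentrations in three independent runs.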
# [18] = molecular target: 5-hydroxytryptamine receptor 2A (Homo sapiens) (UniProt P28223); assay: 5-hydroxytryptamine receptor 2A (HTR2A) small molecule antagonists, cell-based qHTS assay (AID 1963586); also: nearly all actives have a fitted effect of over 45% in size
# Procedure, shortened: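 Antagonist-mode intracellular calcium assay: DOI (4 nM) added after 5 min compound pre-incubation at room temperature to dye-loaded HTR2A-CHO cells. Fluorescence followed for 3 min, sampled every second.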
# [19] = p53 small molecule agonists, cell-based qHTS assay (AID 1963582; active = well fitted activation curve with a large enough effect in the signal ratio in the repeat runs, not every such curve was filed as active; the % refers to the signal ratio)
# Procedure, shortened: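 Quantitative HTS in p53RE-bla cells: after a 5 h settling period, compounds delivered in DMSO were left on cells for 16 h at 37 C, and reporter induction was measured as fluorescence following 2 h substrate loading.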
# [20] = p53 small molecule agonists, cell-based qHTS assay with rat liver microsomes (AID 1963578)
# Procedure, shortened: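 Rat liver microsome activation: microsomes 0.5 mg/mL, NADPH 0.5 mg/mL final; p53RE-bla cells, 16 h 37 C; LiveBLAzer readout, 2 h RT dark.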
Structure (SMILES),Potency [1],Potency [2],Potency [3],Potency [4],Potency [5],Potency [6],Potency [7],Potency [8],Potency [9],Potency [10],Potency [11],Potency [12],Potency [13],Potency [14],Potency [15],Potency [16],Potency [17],Potency [18],Potency [19],Potency [20]
COc1ccccc1N,inactive,61.1 µM (active) and inactive,inactive,inactive,inactive,inactive,inactive,inactive,inactive,inactive,inactive,inactive,inactive,,,,,,,
OCCN(CCO)CCO,inactive,inactive,inactive,inactive,inactive,inactive,inactive,inactive,inactive,inactive,inactive,inactive,inactive,inactive,inactive,inactive,inactive,,,
CCc1cccc(CC)c1N(COC)C(=O)CCl,inactive,47 µM (active) and 54.5 µM (active),inactive,inactive,inactive,,inactive,,,inactive,,inactive,,inactive,inactive,inactive,inactive,inactive,,
CCCC[n+]1ccccc1,inactive,inactive,inactive,inactive,inactive,inactive,inactive,inactive,inactive,inactive,inactive,inactive,inactive,inactive,,inactive,,,,
Oc1c(Br)cc(Br)cc1Br,inactive,inactive,inactive,inactive,inactive,inactive,inactive,inactive,,inactive,,,inactive,inactive,inactive,,inactive,inactive,,
CCC(C)(CC)c1cc(NC(=O)c2c(OC)cccc2OC)on1,inactive,inactive,inactive,inactive,inactive,inactive,inactive,,inactive,inactive,,inactive,,,inactive,inactive,inactive,inactive,,
C=CCSSCC=C,inactive,inactive,inactive,inactive,inactive,,inactive,inactive,inactive,inactive,inactive,,inactive,inactive,inactive,inactive,inactive,inactive,inactive,
O=C(O)CF,inactive,inactive,inactive,inactive,inactive,inactive,inactive,inactive,inactive,inactive,,inactive,inactive,inactive,inactive,inactive,inactive,,,
O=C1CCCN1,inactive,inactive,inactive,inactive,inactive,inactive,inactive,inactive,inactive,inactive,,inactive,inactive,inactive,,,49.5 µM (active) and inactive,inactive,,
COP(=S)(OC)Oc1cc(Cl)c(Cl)cc1Cl,inactive,68.1 µM (active),inactive,inactive,inactive,inactive,inactive,inactive,inactive,inactive,,inactive,inactive,,inactive,inactive,inactive,inactive,inactive,
CN(C)c1ccc(N(C)C)cc1,inactive,54.6 µM (active),inactive,inactive,,inactive,0.365 µM (active),inactive,,,,,,inactive,inactive,inactive,inactive,inactive,inactive,inactive
CCOC(=O)c1ccccc1N,inactive,inactive,inactive,inactive,inactive,inactive,inactive,inactive,inactive,inactive,inactive,inactive,inactive,,inactive,inactive,inactive,inactive,,
CCOP(=S)(OCC)SCCSCC,inactive,inactive,inactive,inactive,inactive,inactive,inactive,inactive,inactive,inactive,inactive,inactive,inactive,inactive,inactive,inactive,inactive,,,
NNc1ccccc1,inactive,inactive,inactive,inactive,inactive,inactive,inactive,inactive,inactive,,inactive,inactive,inactive,inactive,,,,,,
CC(Cl)(Cl)C(=O)O,inactive,inactive,inactive,inactive,inactive,inactive,inactive,inactive,inactive,inactive,,,inactive,inactive,,inactive,inactive,inactive,,
Clc1ccc(C2(Cn3cncn3)OCCO2)c(Cl)c1,inactive,inactive,inactive,inactive,,inactive,inactive,inactive,inactive,inactive,inactive,inactive,inactive,inactive,inactive,inactive,inactive,inactive,inactive,inactive
C[C@]12CC[C@H](O)CC1=CC[C@@H]1[C@@H]2CC[C@]2(C)C(=O)CC[C@@H]12,inactive,inactive,inactive,inactive,inactive,inactive,inactive,,,inactive,inactive,inactive,inactive,inactive,,,,,,
